Screens (PubChem BioAssay)
Dicer processing: inhibitors of Dicer pre-microRNA processing, primary screen, biochemical, cat-ELCCA, chemiluminescence; Endoribonuclease Dicer (Homo sapiens), Q9UPY3; cat-ELCCA pre-miR-21 Dicer processing; stronger effect = higher value; z-score at 25 µM; 6% of 47,000 active; in the data active means z-score above about 3, passing the limit was not always enough;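 further: plate controls were vehicle for no effect and no enzyme for full effect; higher signal means more uncleaved substrate so more Dicer inhibition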
Target sequence (Q9UPY3 whole entry, looked up): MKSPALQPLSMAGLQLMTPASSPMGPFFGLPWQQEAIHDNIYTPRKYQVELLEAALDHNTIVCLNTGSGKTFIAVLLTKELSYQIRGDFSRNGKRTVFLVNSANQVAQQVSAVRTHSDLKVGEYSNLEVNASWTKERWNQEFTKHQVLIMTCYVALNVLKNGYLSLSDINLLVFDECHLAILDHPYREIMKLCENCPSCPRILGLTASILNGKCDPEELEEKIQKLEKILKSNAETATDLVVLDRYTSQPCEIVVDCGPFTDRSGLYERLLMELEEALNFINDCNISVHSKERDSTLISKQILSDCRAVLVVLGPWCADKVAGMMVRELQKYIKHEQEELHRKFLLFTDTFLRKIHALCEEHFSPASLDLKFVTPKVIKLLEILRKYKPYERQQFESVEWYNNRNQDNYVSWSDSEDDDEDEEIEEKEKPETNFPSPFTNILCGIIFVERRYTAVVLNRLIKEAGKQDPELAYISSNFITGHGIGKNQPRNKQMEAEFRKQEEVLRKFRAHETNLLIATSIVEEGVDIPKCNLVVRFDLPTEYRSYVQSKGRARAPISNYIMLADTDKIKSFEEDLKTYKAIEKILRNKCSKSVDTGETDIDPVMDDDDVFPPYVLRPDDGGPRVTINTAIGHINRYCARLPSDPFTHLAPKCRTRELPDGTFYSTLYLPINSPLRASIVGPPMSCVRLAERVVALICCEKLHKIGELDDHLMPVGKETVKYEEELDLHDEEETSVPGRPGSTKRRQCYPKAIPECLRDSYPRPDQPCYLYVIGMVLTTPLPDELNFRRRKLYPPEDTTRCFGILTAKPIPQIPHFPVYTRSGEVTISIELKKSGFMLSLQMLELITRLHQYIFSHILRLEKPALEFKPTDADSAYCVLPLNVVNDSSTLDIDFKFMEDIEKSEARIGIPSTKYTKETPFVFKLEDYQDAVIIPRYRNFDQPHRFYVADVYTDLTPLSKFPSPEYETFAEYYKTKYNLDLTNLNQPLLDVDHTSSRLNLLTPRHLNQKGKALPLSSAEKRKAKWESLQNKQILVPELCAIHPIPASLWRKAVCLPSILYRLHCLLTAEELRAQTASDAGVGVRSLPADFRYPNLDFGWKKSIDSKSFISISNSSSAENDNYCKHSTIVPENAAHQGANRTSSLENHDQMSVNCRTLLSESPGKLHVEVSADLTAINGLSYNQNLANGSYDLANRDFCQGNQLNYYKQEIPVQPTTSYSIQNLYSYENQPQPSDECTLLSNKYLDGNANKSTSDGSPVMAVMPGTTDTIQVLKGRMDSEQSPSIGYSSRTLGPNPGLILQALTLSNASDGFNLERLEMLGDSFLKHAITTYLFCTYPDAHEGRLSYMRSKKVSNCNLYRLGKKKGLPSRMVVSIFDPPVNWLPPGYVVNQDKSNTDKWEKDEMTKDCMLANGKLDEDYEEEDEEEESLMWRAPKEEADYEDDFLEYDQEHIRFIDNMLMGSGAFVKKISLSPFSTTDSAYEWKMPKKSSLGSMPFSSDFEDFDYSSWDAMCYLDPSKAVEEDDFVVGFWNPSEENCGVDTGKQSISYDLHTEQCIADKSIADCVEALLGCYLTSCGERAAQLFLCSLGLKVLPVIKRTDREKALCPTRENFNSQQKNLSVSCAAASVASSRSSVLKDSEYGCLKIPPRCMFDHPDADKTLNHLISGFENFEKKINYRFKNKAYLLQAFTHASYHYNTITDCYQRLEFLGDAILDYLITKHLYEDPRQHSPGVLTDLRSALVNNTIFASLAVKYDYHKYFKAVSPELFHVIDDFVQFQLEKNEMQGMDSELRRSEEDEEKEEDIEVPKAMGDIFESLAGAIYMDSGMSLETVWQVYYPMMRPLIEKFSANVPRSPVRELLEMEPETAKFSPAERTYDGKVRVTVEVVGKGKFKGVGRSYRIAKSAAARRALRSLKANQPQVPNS
* hit, by the source's call. Only a selection was taken, and hits are over-represented in it overall.

SMILES	Dicer processing
CCc1ccc(Oc2c(C(F)(F)F)oc3c(CN4CCOCC4)c(O)ccc3c2=O)cc1	-1.1
Cn1c(=O)c2c(nc(Oc3cccc4cccnc34)n2C)n(C)c1=O	0.6
COc1cc2nc(-c3cccc(Br)c3)oc(=O)c2cc1OC	27*
O=C(c1cc2c(s1)-c1ccccc1CC2)N1CCN(Cc2ccccc2)CC1	0.72
CCO/C=C(\C#N)S(=O)(=O)C(C)(C)C	0.23
O=C(CSc1nc(-c2cccs2)cc(C(F)(F)F)n1)NCc1ccncc1	-0.94
Cn1nc(-c2ccccc2)cc1NC(=O)Nc1ccc(F)cc1	3.6*
S=C(NN=C1CCCC1)NC1CC2C=CC1C2 (stereo unspecified)	0.78
Cc1cc(S(N)(=O)=O)c(C)cc1Cl	-1.1
CCn1c2ccccc2c2nnc(SCC(=O)c3ccccc3)nc21	1.6
O=C(Nc1ccc(N2C(=O)c3cccnc3C2=O)cc1)c1ccco1	-1.3
COc1cccc(-c2nc(-c3ccccc3)no2)c1OC	-0.58
COc1ccc(C2c3c(oc4ccccc4c3=O)C(=O)N2c2nnc(C(C)C)s2)cc1 (stereo unspecified)	-0.48
Cc1cc(C)c2c(=O)c(/C=C3/SC(=S)N(c4ccc(F)cc4)C3=O)coc2c1	5.5*
O=C(NCC1c2ccccc2CCN1C(=O)CN1CCOCC1)C1CCCCC1 (stereo unspecified)	4.5*
COc1ccc(/C(O)=C2\C(=O)C(=O)N(CCN(C)C)C2c2ccccc2F)cc1 (stereo unspecified)	3.4*
Cc1ccc(CN(C)CCc2ccccn2)cc1	1.5
OCCCCn1c(-c2ccccc2)cc2ccccc21	-0.71
O=C(NCc1nc(-c2ccc(C(F)(F)F)cc2)no1)c1ccccc1C(F)(F)F	1
CCC(=O)c1cc(OC)c(OC)cc1OC	-0.05
Cc1ccc(C(C)NC(=S)Nc2ccc(Cl)cc2)c(C)c1 (stereo unspecified)	-0.11
CCc1ccc2nc(NC3=NCN(Cc4ccccc4)CN3)nc(C)c2c1	2.4
Cc1cc(NC(=O)CSc2nc(-c3ccccc3)c(C#N)c(=O)[nH]2)no1	0.24
C#CC(CC)(CC)N=Cc1cc(Br)ccc1OCC	-0.12
O=S(=O)(Nc1ncccc1OCc1cc(F)cc(F)c1)c1ccccc1C(F)(F)F	0.92
SMILES	Dicer processing
Cc1cc(C)c(S(=O)(=O)Nc2cccc3ccc(C)nc23)c(C)c1	-0.95
O=C1/C(=C/c2ccc(Cl)cc2Cl)COc2ccc(Cl)cc21	2
Cc1cc2n(n1)C(c1ccc(N(C)C)cc1)Nc1ccccc1-2 (stereo unspecified)	1.3
CCOC(=O)CSC1=C(C#N)C(c2cc(OC)ccc2OC)CC(=O)N1 (stereo unspecified)	0.79
CCCc1c(C(=O)O)cnn1-c1ccccc1	-2.3
COC(=O)C1c2ccccc2Oc2ccccc21	-0.31
O=C(Nc1nc(-c2ccccc2)cs1)c1ccc(Cl)cc1	2.2
C=C1SC(Nc2cc(OC)cc(OC)c2)=NC1(C)C	15*
CN1CCN(S(=O)(=O)c2ccc3ccccc3c2)CC1	-0.65
CC1SC(c2cccnc2)N(c2ccc(F)cc2F)C1=O (stereo unspecified)	2.9
Cc1nonc1NC(=O)Nc1ccncc1	44
Cn1c(N)c(C(C[N+](=O)[O-])c2ccc(Cl)cc2Cl)c(=O)n(C)c1=O (stereo unspecified)	3.4*
CCOc1cc(C2c3c(oc4ccc(F)cc4c3=O)C(=O)N2Cc2ccc(F)cc2)ccc1O (stereo unspecified)	0.89
Nc1nnc(SCC(=O)Nc2ccccc2)s1	6
Nc1c(C(=O)Nc2ccccc2)oc2ccccc12	5.4*
CCOC(=O)C(=CN(C)c1ccccc1)C(=O)OCC	-0.05
CCCc1cc(C(=O)Cc2csc(C)n2)c(O)cc1O	1.6
O=C1CC(Cc2ccc(Cl)cc2)C(=O)N1c1ccccn1 (stereo unspecified)	-0.83
COc1cccc(C(=O)NNc2cc(C(F)(F)F)ccn2)c1	1.9
COc1ccc(C(=O)N2CCSC2=S)cc1OC	3.5*
COc1ccc(NC(=O)c2cc3n(n2)C(C(F)(F)F)CC(c2ccco2)N3)cc1OC (stereo unspecified)	-0.8
CC1CCc2c(sc3ncnc(Oc4ccccc4)c23)C1 (stereo unspecified)	-1.5
Fc1ccc(N=C/C=C/C=C/Nc2ccc(F)cc2)cc1	3.1*
O=C1c2ccccc2C(=O)N1CN(Cc1ccc2c(c1)OCO2)CN1C(=O)c2ccccc2C1=O	-1.2
Cc1c(C)c(C)c(S(=O)(=O)Oc2cc(Cl)cc(Cl)c2)c(C)c1C	-0.02
SMILES	Dicer processing
COc1ccc(OC)c(C(=O)CC2(O)C(=O)N(Cc3ccccc3)c3ccccc32)c1 (stereo unspecified)	-0.54
NCCSC1CC(=O)N(c2ccc(Cl)cc2)C1=O (stereo unspecified)	-1.3
CC1(C)CC(=O)c2cnc3[nH]n(-c4ccccc4)c(=O)c3c2C1	0.44
CC1=C(C(=O)OCC2CCCO2)C(c2cc3c(cc2Cl)OCO3)C2=C(CCCC2=O)N1 (stereo unspecified)	1.3
CC1=CC(C)(C)N2C(=O)C(=O)c3cc(OC(=O)c4ccc(F)cc4)cc1c32	1.4
Cc1cc(C)c(C#N)c(Nc2ccccc2C)n1	0.71
O=C(Nc1cccc(Br)c1)c1ccn(C(=O)Nc2ccc(Cl)cc2)n1	0.74
Cc1ccc(C)n1-c1cc(C(=O)O)cc(C(=O)O)c1	11*
CC(C)(C)c1ccc(NC(=O)NC2Cc3ccccc3C2)cc1	0.36
COc1ccc(Br)cc1CN1CCN(Cc2cccnc2)CC1	2.2
CCCOC(=O)C1=C(C)NC2=C(C(=O)CC(C)(C)C2)C1c1cccc(Cl)c1 (stereo unspecified)	-0.11
COc1cccc(C2c3c(oc4ccccc4c3=O)C(=O)N2c2nnc(C(C)C)s2)c1 (stereo unspecified)	-0.18
COc1ccc(Cc2nnc(SCc3ccc(Cl)cc3)o2)cc1	1.9
COc1ccc(/C(O)=C2/C(=O)C(=O)N(CCN3CCOCC3)C23C(=O)N(C)c2ccccc23)cc1 (stereo unspecified)	3.5*
COc1cc(Cl)c(C(F)(F)F)cc1NC(C)=O	1.7
Cc1ccc(-c2nnc(SCC(=O)c3c(C)[nH]c4ccccc34)o2)cc1	-2.1
N#Cc1c(-c2ccc(Cl)cc2)cc(-c2ccccc2)[nH]c1=S	3.8*
Cc1ccc(-c2cc(C(F)(F)F)n3nc(C)cc3n2)cc1	0.37
Cn1c(=O)c2c3nc4ccc([N+](=O)[O-])cc4cc3c(=O)n(C)c2n(C)c1=O	-1
O=C(O)c1ccccc1C(=O)c1ccc(F)cc1	3.1*
O=c1c(-c2ccccc2)c(O)c2cccc3c2n1CC3	-1.5
CCCSc1nnc2c3ccccc3n(CC)c2n1	1.1
COc1ccc(-c2cc(C(F)F)n3ncc(C(=O)N4CCSCC4)c3n2)cc1	3*
CCOC(=O)C(=CNc1cc(C(F)(F)F)ccc1NCCc1ccccc1)C(=O)OCC	-0.02
O=[N+]([O-])c1cc(C(F)(F)F)ccc1Sc1ccc(C(F)(F)F)cn1	-0.36
NC(/C=C/c1cc(C(F)(F)F)cc(C(F)(F)F)c1)=N\OC(=O)/C=C/c1ccccc1	-0.65
O=C(Nc1ccc(-c2nc3ncccc3o2)cc1)c1ccc([N+](=O)[O-])o1	0.38
O=C(O)CCCCCCCC(=O)O	0.04
Cc1nc(-c2ccc(C)c(C)c2)c(CC(=O)O)s1	2.3
Cc1cc(Sc2nnc(N)s2)c2ccccc2n1	-0.49
